Here are results for one sequence from publication PMC7862700, “An all-to-all approach to the identification of sequence-specific readers for epigenetic DNA modifications on cytosine”.

Common to all, as to assay: DAPPL (digital affinity profiling via proximity ligation, sequencing); 10 mM Tris-HCl pH 7.5, 50 mM NaCl, 1 mM DTT, 4% glycerol, room temperature, 30 min; GST-TFs on glutathione beads, 16-mer random dsDNA library, 0.1% formaldehyde crosslink after washing; high values mean tight binding
One assay addresses T1, FLI1 (Homo sapiens, UniProt Q01543 1-452).
T1 sequence: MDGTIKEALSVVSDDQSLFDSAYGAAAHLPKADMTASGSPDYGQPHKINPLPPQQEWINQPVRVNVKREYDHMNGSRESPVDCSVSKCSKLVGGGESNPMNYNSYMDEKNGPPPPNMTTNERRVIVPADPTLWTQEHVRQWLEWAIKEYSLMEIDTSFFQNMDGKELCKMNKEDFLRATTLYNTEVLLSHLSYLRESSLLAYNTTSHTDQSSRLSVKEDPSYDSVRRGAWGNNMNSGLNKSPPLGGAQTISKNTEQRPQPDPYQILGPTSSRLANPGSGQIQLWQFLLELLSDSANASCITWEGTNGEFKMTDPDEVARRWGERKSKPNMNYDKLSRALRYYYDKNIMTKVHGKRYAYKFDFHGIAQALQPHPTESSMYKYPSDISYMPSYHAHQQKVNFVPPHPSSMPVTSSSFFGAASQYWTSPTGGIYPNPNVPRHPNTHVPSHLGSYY
Conditions: protein: recombinant; tags: N-terminal GST; dsDNA, one strand shown. The essentials:
(§1)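 Human transcription factors were made in yeast as GST fusions, captured on glutathione beads and barcoded with DNA. With a tag-only sample included, the pool was incubated with 200 nmole of a random double-stranded 16-mer DNA library in Tris/NaCl/DTT/glycerol buffer at room temperature for 30 min, then crosslinked with 0.1% formaldehyde after washing, ligated by proximity, amplified and sequenced. For binding signal, each hexamer's read frequency for a factor is divided by its frequency for the tag-only sample.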

A further assay has as its target T2, ELK1 (Homo sapiens, UniProt P19419 1-428).
T2 sequence: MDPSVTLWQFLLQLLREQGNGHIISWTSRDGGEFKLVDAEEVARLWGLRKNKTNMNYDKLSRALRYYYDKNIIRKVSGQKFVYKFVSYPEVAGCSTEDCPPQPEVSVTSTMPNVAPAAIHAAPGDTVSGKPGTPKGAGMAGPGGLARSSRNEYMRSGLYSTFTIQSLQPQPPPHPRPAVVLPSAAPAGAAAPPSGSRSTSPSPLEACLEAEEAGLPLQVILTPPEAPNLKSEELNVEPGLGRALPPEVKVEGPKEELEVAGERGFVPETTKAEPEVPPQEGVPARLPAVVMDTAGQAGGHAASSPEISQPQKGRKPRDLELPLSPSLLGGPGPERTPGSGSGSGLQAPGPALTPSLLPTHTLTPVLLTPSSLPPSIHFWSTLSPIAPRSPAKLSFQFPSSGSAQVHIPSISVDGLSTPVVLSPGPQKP
Conditions: protein: recombinant; tags: N-terminal GST; dsDNA, one strand shown. Summed up:
as §1

A further assay has as its target T3, GABPA (Homo sapiens, UniProt Q06546 1-454).
T3 sequence: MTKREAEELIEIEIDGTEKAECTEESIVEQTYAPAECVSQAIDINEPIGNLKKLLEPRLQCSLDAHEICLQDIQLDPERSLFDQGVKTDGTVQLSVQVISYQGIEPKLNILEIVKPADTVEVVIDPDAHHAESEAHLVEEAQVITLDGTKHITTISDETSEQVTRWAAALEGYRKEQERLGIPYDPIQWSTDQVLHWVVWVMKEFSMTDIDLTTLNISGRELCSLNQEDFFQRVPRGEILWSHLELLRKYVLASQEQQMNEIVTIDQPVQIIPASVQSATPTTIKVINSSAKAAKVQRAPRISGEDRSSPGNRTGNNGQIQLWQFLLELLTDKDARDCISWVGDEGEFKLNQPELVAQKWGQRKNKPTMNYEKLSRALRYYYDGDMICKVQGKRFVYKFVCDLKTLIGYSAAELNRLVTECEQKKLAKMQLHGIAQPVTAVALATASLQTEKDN
Conditions: protein: recombinant; tags: N-terminal GST; dsDNA, one strand shown. Summed up:
as §1

Another assay addresses T4, ERG (Homo sapiens, UniProt P11308 1-479).
T4 sequence: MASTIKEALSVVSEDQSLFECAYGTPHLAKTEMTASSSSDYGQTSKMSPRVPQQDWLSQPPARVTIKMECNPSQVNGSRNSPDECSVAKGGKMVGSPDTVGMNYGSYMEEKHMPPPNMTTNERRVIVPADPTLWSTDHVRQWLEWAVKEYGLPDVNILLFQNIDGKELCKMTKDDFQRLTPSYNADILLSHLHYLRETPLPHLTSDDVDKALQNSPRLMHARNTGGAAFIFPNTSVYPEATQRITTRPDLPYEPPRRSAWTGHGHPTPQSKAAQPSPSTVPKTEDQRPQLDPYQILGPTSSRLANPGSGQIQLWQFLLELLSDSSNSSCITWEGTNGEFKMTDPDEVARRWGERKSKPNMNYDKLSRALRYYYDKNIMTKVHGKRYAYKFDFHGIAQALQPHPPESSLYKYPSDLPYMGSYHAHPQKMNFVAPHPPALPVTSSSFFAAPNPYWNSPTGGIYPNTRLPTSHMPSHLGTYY
Conditions: protein: recombinant; tags: N-terminal GST; dsDNA, one strand shown. The essentials: as §1

Another assay deals with ELF1 (Homo sapiens, UniProt P32519 1-619). Conditions: protein: recombinant; tags: N-terminal GST; dsDNA, one strand shown. Summed up: as §1
The next assay concerns the target T5, EHF (Homo sapiens, UniProt Q9NZC4 1-300).
T5 sequence: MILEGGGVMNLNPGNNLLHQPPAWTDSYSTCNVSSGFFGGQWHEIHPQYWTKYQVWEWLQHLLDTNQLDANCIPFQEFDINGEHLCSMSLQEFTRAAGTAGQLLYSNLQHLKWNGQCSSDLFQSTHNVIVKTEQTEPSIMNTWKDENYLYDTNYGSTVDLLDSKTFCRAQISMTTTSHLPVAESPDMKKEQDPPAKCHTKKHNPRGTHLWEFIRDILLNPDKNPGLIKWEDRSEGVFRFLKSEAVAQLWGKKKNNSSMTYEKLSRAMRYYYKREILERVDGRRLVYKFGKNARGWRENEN
The following applies: protein: recombinant; tags: N-terminal GST; dsDNA, one strand shown. Summed up:
as §1

The target of a further assay is SPI1 (Homo sapiens, UniProt P17947 1-270). Conditions: protein: recombinant; tags: N-terminal GST; dsDNA, one strand shown. The essentials:
as §1

Another assay deals with SPIB (Homo sapiens, UniProt Q01892 1-262). Conditions: protein: recombinant; tags: N-terminal GST; dsDNA, one strand shown. The essentials: as §1
For another assay, the target named is T6, ELK3 (Homo sapiens, UniProt P41970 1-407).
T6 sequence: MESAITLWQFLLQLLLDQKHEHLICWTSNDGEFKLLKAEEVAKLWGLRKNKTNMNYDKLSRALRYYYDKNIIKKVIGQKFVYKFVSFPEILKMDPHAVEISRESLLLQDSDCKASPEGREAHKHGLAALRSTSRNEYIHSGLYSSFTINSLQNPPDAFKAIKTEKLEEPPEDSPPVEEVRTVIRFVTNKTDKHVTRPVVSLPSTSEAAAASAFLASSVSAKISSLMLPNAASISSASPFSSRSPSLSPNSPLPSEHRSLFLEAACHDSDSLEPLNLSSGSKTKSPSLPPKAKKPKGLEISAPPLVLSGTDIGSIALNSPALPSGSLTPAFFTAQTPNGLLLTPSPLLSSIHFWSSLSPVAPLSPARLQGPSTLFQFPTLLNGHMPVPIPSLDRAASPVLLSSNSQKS
The following applies: protein: recombinant; tags: N-terminal GST; dsDNA, one strand shown. The essentials: as §1

A further assay concerns the target T7, FEV (Homo sapiens, UniProt Q99581 1-238).
T7 sequence: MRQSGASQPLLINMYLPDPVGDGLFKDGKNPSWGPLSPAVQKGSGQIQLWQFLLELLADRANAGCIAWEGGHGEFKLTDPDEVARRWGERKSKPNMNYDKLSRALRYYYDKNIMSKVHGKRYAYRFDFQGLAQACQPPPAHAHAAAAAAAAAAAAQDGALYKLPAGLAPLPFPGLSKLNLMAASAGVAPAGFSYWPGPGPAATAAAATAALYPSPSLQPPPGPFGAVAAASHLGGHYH
Conditions: protein: recombinant; tags: N-terminal GST; dsDNA, one strand shown. The essentials:
as §1

The next assay concerns the target ETV5 (Homo sapiens, UniProt P41161 1-510). Conditions: protein: recombinant; tags: N-terminal GST; dsDNA, one strand shown. The essentials: as §1
The next assay deals with HSF1 (Homo sapiens, UniProt Q00613 1-529). Conditions: protein: recombinant; tags: N-terminal GST; chain copies: 3; dsDNA, one strand shown. Summed up: as §1
For the next assay, the target named is T8, SPIC (Homo sapiens, UniProt Q8N5J4 1-248).
T8 sequence: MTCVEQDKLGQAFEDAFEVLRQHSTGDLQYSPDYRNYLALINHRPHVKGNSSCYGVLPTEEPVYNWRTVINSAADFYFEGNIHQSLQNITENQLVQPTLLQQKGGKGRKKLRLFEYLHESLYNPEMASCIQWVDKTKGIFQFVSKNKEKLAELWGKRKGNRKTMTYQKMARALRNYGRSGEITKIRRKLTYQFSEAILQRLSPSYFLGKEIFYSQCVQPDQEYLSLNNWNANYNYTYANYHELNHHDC
Conditions: protein: recombinant; tags: N-terminal GST; dsDNA, one strand shown. Summed up: as §1

Another assay deals with ELF4 (Homo sapiens, UniProt Q99607 1-663). Conditions: protein: recombinant; tags: N-terminal GST; dsDNA, one strand shown. The essentials: as §1
A further assay has as its target T9, ELK4 (Homo sapiens, UniProt P28324-2 1-405).
T9 sequence: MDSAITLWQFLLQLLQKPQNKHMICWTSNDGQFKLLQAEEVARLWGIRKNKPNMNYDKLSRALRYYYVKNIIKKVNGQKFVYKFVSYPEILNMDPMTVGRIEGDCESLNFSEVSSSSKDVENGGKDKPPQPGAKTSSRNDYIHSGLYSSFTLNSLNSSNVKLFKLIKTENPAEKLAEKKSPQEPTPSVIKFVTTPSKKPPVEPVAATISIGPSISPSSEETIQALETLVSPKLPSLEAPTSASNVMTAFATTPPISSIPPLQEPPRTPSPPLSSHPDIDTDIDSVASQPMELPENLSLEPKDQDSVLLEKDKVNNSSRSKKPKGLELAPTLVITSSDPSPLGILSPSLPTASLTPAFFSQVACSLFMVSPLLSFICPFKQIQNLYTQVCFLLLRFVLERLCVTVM
Conditions: protein: recombinant; tags: N-terminal GST; dsDNA, one strand shown. The essentials: as §1

The target of a further assay is T10, ETV2 (Homo sapiens, UniProt O00321 1-342).
T10 sequence: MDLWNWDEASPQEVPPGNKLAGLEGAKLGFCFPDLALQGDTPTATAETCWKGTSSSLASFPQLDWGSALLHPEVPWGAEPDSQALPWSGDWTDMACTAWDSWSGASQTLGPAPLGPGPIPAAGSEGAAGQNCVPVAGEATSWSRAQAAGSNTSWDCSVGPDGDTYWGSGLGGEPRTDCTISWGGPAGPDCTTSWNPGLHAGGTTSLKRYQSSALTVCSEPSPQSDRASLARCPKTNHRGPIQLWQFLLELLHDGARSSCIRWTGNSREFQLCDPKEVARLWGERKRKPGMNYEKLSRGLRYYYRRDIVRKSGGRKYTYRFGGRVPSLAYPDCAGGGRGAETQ
The following applies: protein: recombinant; tags: N-terminal GST; dsDNA, one strand shown. The essentials:
as §1

A further assay addresses T11, ELF3 (Homo sapiens, UniProt P78545 1-371).
T11 sequence: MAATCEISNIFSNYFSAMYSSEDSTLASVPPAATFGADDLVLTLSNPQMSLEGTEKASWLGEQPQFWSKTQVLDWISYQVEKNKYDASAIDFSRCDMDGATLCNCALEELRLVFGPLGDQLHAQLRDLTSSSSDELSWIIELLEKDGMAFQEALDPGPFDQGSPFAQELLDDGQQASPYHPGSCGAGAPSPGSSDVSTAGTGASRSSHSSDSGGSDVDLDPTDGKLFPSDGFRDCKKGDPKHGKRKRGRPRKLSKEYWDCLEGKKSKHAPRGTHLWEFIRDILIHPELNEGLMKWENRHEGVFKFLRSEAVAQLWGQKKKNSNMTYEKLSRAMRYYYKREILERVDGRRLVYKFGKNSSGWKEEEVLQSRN
Conditions: protein: recombinant; tags: N-terminal GST; dsDNA, one strand shown. Summed up: as §1

The next assay has as its target ETV1 (Homo sapiens, UniProt P50549 1-477). The following applies: protein: recombinant; tags: N-terminal GST; dsDNA, one strand shown. The essentials:
as §1

Sequence of ELF1 (P32519 whole entry): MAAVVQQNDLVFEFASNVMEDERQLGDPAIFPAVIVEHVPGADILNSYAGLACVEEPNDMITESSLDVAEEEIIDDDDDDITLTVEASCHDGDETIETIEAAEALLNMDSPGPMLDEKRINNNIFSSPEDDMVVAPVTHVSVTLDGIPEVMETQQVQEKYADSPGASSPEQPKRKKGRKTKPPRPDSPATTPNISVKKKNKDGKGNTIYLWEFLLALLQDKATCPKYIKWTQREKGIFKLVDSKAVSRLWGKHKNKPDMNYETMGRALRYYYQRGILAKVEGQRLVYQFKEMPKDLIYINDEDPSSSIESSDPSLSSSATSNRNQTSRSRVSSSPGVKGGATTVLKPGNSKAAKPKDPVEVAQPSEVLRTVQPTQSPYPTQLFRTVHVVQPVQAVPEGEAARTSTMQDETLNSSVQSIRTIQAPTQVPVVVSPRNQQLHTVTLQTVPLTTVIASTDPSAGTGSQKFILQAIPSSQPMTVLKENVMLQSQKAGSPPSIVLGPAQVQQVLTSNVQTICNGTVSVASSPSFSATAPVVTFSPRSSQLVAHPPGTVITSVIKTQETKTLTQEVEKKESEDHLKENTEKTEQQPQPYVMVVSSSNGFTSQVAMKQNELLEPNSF
Sequence of ETV5 (P41161 whole entry): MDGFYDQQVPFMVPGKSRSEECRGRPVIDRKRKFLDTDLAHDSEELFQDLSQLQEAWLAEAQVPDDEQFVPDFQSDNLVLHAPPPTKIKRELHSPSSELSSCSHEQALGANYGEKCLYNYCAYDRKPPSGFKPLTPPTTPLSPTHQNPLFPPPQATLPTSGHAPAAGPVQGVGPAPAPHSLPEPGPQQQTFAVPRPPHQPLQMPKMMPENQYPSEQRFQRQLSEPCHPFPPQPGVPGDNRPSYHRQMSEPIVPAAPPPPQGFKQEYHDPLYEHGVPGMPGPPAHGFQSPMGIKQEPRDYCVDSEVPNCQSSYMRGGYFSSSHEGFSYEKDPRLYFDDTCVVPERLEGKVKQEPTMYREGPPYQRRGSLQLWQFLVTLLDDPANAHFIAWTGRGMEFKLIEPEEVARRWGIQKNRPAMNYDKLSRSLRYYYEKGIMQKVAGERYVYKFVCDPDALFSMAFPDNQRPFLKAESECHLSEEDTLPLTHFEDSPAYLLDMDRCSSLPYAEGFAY
Sequence of HSF1 (Q00613 whole entry): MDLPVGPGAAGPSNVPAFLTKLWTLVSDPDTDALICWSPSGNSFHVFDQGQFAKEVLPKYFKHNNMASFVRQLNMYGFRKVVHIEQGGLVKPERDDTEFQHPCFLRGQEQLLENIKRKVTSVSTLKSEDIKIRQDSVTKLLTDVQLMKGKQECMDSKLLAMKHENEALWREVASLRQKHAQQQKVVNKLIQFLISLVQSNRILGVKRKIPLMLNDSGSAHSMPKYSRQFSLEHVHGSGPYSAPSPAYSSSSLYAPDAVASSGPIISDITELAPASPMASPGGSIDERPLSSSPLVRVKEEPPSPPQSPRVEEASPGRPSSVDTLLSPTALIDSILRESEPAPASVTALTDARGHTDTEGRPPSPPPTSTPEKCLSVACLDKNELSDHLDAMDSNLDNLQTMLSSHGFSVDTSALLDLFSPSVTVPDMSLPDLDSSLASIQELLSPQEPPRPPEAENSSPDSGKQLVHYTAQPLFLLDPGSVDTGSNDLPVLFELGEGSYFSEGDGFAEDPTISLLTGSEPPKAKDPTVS
Sequence of ETV1 (P50549 whole entry): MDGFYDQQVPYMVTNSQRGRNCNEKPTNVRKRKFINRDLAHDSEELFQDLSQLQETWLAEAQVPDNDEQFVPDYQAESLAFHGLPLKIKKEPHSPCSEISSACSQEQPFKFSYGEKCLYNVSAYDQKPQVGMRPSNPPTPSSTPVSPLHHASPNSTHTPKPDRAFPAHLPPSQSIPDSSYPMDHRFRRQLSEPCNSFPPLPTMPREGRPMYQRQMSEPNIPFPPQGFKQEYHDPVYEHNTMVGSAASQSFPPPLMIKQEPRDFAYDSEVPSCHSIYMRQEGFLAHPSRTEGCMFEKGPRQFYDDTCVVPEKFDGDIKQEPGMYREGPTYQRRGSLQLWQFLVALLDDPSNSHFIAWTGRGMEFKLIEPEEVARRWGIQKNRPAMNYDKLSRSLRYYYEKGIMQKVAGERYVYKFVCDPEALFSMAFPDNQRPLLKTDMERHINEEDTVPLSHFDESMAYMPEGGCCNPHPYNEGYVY
Sequence of SPIB (Q01892 whole entry): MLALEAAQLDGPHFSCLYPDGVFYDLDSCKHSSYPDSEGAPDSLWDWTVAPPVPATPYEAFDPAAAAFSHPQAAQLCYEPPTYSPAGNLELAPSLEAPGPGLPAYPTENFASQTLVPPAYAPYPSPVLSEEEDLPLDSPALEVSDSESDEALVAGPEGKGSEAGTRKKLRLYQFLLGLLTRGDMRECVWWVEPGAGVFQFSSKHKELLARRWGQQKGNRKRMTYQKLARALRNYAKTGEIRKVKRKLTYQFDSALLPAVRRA
Sequence of ELF4 (Q99607 whole entry): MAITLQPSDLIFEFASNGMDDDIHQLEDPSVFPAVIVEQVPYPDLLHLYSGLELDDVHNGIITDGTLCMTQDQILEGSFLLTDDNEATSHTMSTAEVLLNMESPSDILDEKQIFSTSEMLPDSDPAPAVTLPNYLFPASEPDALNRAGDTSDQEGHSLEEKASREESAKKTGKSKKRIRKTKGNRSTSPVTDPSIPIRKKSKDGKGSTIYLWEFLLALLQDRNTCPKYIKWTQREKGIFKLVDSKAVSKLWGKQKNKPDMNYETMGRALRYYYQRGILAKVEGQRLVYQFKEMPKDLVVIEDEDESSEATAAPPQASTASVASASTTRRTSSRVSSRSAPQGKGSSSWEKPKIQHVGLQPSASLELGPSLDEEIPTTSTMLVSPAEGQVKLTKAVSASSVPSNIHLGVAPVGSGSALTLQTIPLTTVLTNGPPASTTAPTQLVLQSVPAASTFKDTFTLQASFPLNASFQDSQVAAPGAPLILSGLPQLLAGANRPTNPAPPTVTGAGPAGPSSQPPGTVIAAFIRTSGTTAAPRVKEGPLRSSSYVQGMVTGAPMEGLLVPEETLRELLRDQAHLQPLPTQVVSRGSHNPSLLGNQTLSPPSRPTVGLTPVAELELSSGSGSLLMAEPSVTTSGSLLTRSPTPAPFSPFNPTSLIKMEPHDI

Consider GAAGTT, for which the binding signal is 1.76 fold enrichment (6-mer frequency, TF over GST control) with FLI1; 1.66 fold enrichment (6-mer frequency, TF over GST control) in the assay with ELK1; 1.63 fold enrichment (6-mer frequency, TF over GST control) with GABPA; 1.77 fold enrichment (6-mer frequency, TF over GST control) with ERG; 1.61 fold enrichment (6-mer frequency, TF over GST control) with ELF1; 1.72 fold enrichment (6-mer frequency, TF over GST control) in the assay with EHF. For the same sequence, the binding signal with SPI1 is 2.02 fold enrichment (6-mer frequency, TF over GST control); in the assay with SPIB it was 1.72 fold enrichment (6-mer frequency, TF over GST control); in the assay with ELK3, 1.62 fold enrichment (6-mer frequency, TF over GST control); with FEV it was 1.62 fold enrichment (6-mer frequency, TF over GST control); in the assay with ETV5 it was 1.66 fold enrichment (6-mer frequency, TF over GST control); in the assay with HSF1, 1.39 fold enrichment (6-mer frequency, TF over GST control). In addition, the binding signal with SPIC was 1.76 fold enrichment (6-mer frequency, TF over GST control); with ELF4, 1.61 fold enrichment (6-mer frequency, TF over GST control); in the assay with ELK4 it was 1.52 fold enrichment (6-mer frequency, TF over GST control); with ETV2 it was 1.58 fold enrichment (6-mer frequency, TF over GST control); in the assay with ELF3 it was 1.82 fold enrichment (6-mer frequency, TF over GST control); with ETV1 it was 1.63 fold enrichment (6-mer frequency, TF over GST control).
